# Data from PubChem BioAssay (NCI).
# The panel holds about 79,000 compounds, 15% with a hit somewhere; the sample as a whole holds those more often. Unmarked numbers belong to inactive results. Activity calls are given as the source filed them. Rule as the data show it: active = growth inhibition above about 70%; inactive = the rest.
# Assays:
# [1] = NCI Yeast Anticancer Drug Screen. Data for the rad52 strain (AID 147);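 also: 0% = growth of vehicle-treated control cultures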; settings: S. cerevisiae rad52 mutant growth inhibition, active compounds read high
# Outline: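 The repair-mutant yeast strain was incubated with compounds, then growth was read and inhibition derived relative to vehicle.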
# [2] = NCI Yeast Anticancer Drug Screen. Data for the wt1 strain (AID 149);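 also: 0% = growth of vehicle-treated wt1 cultures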; settings: S. cerevisiae wt1 strain (SPY 50644) growth inhibition, active compounds read high
# Outline: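 Each compound is tested on wt1 yeast and the loss of growth versus vehicle gives the inhibition value.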
# [3] = NCI Yeast Anticancer Drug Screen. Data for the rad50EPP+ strain (AID 151);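 also: 0% = growth of vehicle-treated control cultures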; settings: S. cerevisiae rad50 mutant strain, active compounds read high
# Outline: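 Vehicle-normalised growth inhibition; rad50EPP+ yeast strain, altered in DNA damage repair, compound-treated.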
# [4] = NCI Yeast Anticancer Drug Screen. Data for the mgt1 strain (AID 153); settings: S. cerevisiae mgt1 mutant growth inhibition, active compounds read high
# Outline: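 Vehicle-normalized growth inhibition is determined in mgt1 yeast, a strain selected for a defined alteration in DNA repair or cell cycle control.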
# [5] = NCI Yeast Anticancer Drug Screen. Data for the rad50 strain (AID 155);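 also: 0% = growth of vehicle-only cultures of the same strain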; settings: S. cerevisiae rad50 strain growth inhibition, active compounds read high
# Outline: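 Vehicle-treated cultures provide the reference for the growth inhibition reported for compound-exposed, repair-deficient yeast.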
# [6] = NCI Yeast Anticancer Drug Screen. Data for the mec2-1 strain (AID 157); settings: S. cerevisiae mec2-1 strain, active compounds read high
# Outline: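 Mutant yeast (mec2-1) grown with compound; growth inhibition relative to vehicle control reported.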
# [7] = NCI Yeast Anticancer Drug Screen. Data for the rad14 strain (AID 159);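 also: 0% = growth of vehicle-treated control cultures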; settings: S. cerevisiae rad14 strain growth inhibition, active compounds read high
# Outline: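 Inhibition of growth is reported for a repair-deficient yeast mutant following compound treatment, calculated relative to cultures that received vehicle.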
# [8] = NCI Yeast Anticancer Drug Screen. Data for the sgs1 mgt1 strain (AID 161);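 also: 0% = growth of cultures given vehicle only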; settings: S. cerevisiae sgs1 mgt1 strain, active compounds read high
# Outline: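 Compounds are added to genetically altered yeast, and growth is compared with cultures given vehicle alone to give percent inhibition.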
# [9] = NCI Yeast Anticancer Drug Screen. Data for the CLN2oe strain (AID 163);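 also: 0% = growth of vehicle-only control cultures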; settings: S. cerevisiae CLN2oe strain, active compounds read high
# Outline: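 Compounds are applied to yeast harbouring a defined cell-cycle control change; reduced growth compared with vehicle-treated controls gives the value.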
# [10] = NCI Yeast Anticancer Drug Screen. Data for the cln2 rad14 strain (AID 165);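 also: 0% = growth equal to vehicle treated cultures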; settings: S. cerevisiae cln2 rad14 strain, active compounds read high
# Outline: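 Readout is yeast growth inhibition versus vehicle-treated controls, using a strain with cln2 and rad14 alterations exposed to compound.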
# [11] = NCI Yeast Anticancer Drug Screen. Data for the bub3 strain (AID 167); settings: S. cerevisiae bub3 mutant strain, active compounds read high
# Outline: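 Mutant yeast screening strain plus compound; vehicle-treated cultures serve as the 0% inhibition reference.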
# [12] = NCI Yeast Anticancer Drug Screen. Data for the wt2 strain (AID 169); settings: S. cerevisiae wt2 strain growth inhibition, active compounds read high
# Outline: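 Against vehicle-treated controls, the growth of yeast exposed to each compound was compared, and the inhibition was recorded.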
# [13] = NCI Yeast Anticancer Drug Screen. Data for the mlh1 strain (AID 171);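 also: 0% = growth of vehicle-treated control cultures of the same strain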; settings: S. cerevisiae mlh1 strain growth inhibition, active compounds read high
# Outline: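 Measured: yeast growth. Reference: vehicle-treated controls. Organism: strain with a defined alteration affecting DNA damage repair or cell cycle control, treated with compound.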
# [14] = NCI Yeast Anticancer Drug Screen. Data for the sgs1 strain (AID 173);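 also: 0% = growth of vehicle-only control cultures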; settings: S. cerevisiae sgs1 mutant, active compounds read high
# Outline: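 Each compound was added to cultures of the altered yeast strain. Growth was recorded, and inhibition was derived by comparison with vehicle controls.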
# [15] = NCI Yeast Anticancer Drug Screen. Data for the mlh1 rad18 strain (AID 175); settings: S. cerevisiae mlh1 rad18 strain growth inhibition, active compounds read high
# Outline: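 Genetically defined yeast (DNA repair-deficient) exposed to compounds; growth inhibition determined relative to vehicle.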
# [16] = NCI Yeast Anticancer Drug Screen. Data for the rad18 strain (AID 177); settings: S. cerevisiae rad18 mutant growth inhibition, active compounds read high
# Outline: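 Vehicle-treated cultures served as the baseline for scoring compound-induced growth inhibition in DNA-repair-mutant yeast.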
# [17] = at 5.0 µM (retest, dose inferred, filed as 0.5)
# [18] = at 50.0 µM (retest, dose inferred, filed as 5.0)
structure (smiles),measurement,setting,value
Cc1ccc(CCC2=CCCc3c2ccc2ccccc32)cc1,growth inhibition,[1]; at 1.2 µM,-1%
same,growth inhibition,[1]; at 3.7 µM,-3%
same,growth inhibition,[1]; at 11.0 µM,0%
same,growth inhibition,[1]; at 33.0 µM,1%
same,growth inhibition,[1]; at 100.0 µM,0%
same,growth inhibition,[2]; at 1.2 µM,-3%
same,growth inhibition,[2]; at 3.7 µM,-4%
same,growth inhibition,[2]; at 11.0 µM,-5%
same,growth inhibition,[2]; at 33.0 µM,-8%
same,growth inhibition,[2]; at 100.0 µM,-9%
same,growth inhibition,[3]; at 1.2 µM,-3%
same,growth inhibition,[3]; at 3.7 µM,5%
same,growth inhibition,[3]; at 11.0 µM,13%
same,growth inhibition,[3]; at 33.0 µM,40%
same,growth inhibition,[3]; at 100.0 µM,58%
same,growth inhibition,[4]; at 1.2 µM,-4%
same,growth inhibition,[4]; at 3.7 µM,-3%
same,growth inhibition,[4]; at 11.0 µM,-3%
same,growth inhibition,[4]; at 33.0 µM,-8%
same,growth inhibition,[4]; at 100.0 µM,-39%
same,growth inhibition,[5]; at 1.2 µM,-1%
same,growth inhibition,[5]; at 3.7 µM,-2%
same,growth inhibition,[5]; [17],-7%
same,growth inhibition,[5]; at 11.0 µM,0%
same,growth inhibition,[5]; at 33.0 µM,-1%
same,growth inhibition,[5]; [18],-25%
same,growth inhibition,[5]; at 50.0 µM,11.1%
same,growth inhibition,[5]; at 100.0 µM,2%
same,growth inhibition,[6]; at 1.2 µM,-4%
same,growth inhibition,[6]; at 3.7 µM,-5%
same,growth inhibition,[6]; [17],44%
same,growth inhibition,[6]; at 11.0 µM,-5%
same,growth inhibition,[6]; at 33.0 µM,-4%
same,growth inhibition,[6]; [18],31%
same,growth inhibition,[6]; at 50.0 µM,6.45%
same,growth inhibition,[6]; at 100.0 µM,5%
same,growth inhibition,[7]; at 1.2 µM,-4%
same,growth inhibition,[7]; at 3.7 µM,-4%
same,growth inhibition,[7]; at 11.0 µM,0%
same,growth inhibition,[7]; at 33.0 µM,6%
same,growth inhibition,[7]; at 100.0 µM,13%
same,growth inhibition,[8]; [17],5%
same,growth inhibition,[8]; [18],10%
same,growth inhibition,[8]; at 50.0 µM,33%
same,growth inhibition,[9]; at 1.2 µM,-5%
same,growth inhibition,[9]; at 3.7 µM,-2%
same,growth inhibition,[9]; at 11.0 µM,-9%
same,growth inhibition,[9]; at 33.0 µM,-5%
same,growth inhibition,[9]; at 100.0 µM,9%
same,growth inhibition,[10]; [17],6%
same,growth inhibition,[10]; [18],-10%
same,growth inhibition,[10]; at 50.0 µM,16.8%
same,growth inhibition,[11]; at 1.2 µM,-4%
same,growth inhibition,[11]; at 3.7 µM,-2%
same,growth inhibition,[11]; [17],63%
same,growth inhibition,[11]; at 11.0 µM,-4%
same,growth inhibition,[11]; at 33.0 µM,5%
same,growth inhibition,[11]; [18],84% (active)
same,growth inhibition,[11]; at 50.0 µM,33.8%
same,growth inhibition,[11]; at 100.0 µM,15%
same,growth inhibition,[12]; at 1.2 µM,-3%
same,growth inhibition,[12]; at 3.7 µM,-5%
same,growth inhibition,[12]; at 11.0 µM,-5%
same,growth inhibition,[12]; at 33.0 µM,-8%
same,growth inhibition,[12]; at 100.0 µM,-8%
same,growth inhibition,[13]; at 1.2 µM,-3%
same,growth inhibition,[13]; at 3.7 µM,-4%
same,growth inhibition,[13]; at 11.0 µM,-4%
same,growth inhibition,[13]; at 33.0 µM,-1%
same,growth inhibition,[13]; at 100.0 µM,4%
same,growth inhibition,[14]; at 1.2 µM,-5%
same,growth inhibition,[14]; at 3.7 µM,-4%
same,growth inhibition,[14]; at 11.0 µM,-1%
same,growth inhibition,[14]; at 33.0 µM,0%
same,growth inhibition,[14]; at 100.0 µM,3%
same,growth inhibition,[15]; [17],38%
same,growth inhibition,[15]; [18],16%
same,growth inhibition,[15]; at 50.0 µM,16.9%
same,growth inhibition,[16]; at 1.2 µM,-4%
same,growth inhibition,[16]; at 3.7 µM,-1%
same,growth inhibition,[16]; at 11.0 µM,-2%
same,growth inhibition,[16]; at 33.0 µM,-2%
same,growth inhibition,[16]; at 100.0 µM,2%
CC(C)c1ccccc1NC(=O)/C(Cl)=C(\Cl)C(=O)O,growth inhibition,[1]; at 1.2 µM,0%
same,growth inhibition,[1]; at 3.7 µM,1%
same,growth inhibition,[1]; at 11.0 µM,0%
same,growth inhibition,[1]; at 33.0 µM,5%
same,growth inhibition,[1]; at 100.0 µM,99% (active)
same,growth inhibition,[2]; at 1.2 µM,-1%
same,growth inhibition,[2]; at 3.7 µM,-1%
same,growth inhibition,[2]; at 11.0 µM,-1%
same,growth inhibition,[2]; at 33.0 µM,1%
same,growth inhibition,[2]; at 100.0 µM,59%
same,growth inhibition,[3]; at 1.2 µM,2%
same,growth inhibition,[3]; at 3.7 µM,4%
same,growth inhibition,[3]; at 11.0 µM,7%
same,growth inhibition,[3]; at 33.0 µM,21%
same,growth inhibition,[3]; at 100.0 µM,99% (active)
same,growth inhibition,[4]; at 1.2 µM,1%
same,growth inhibition,[4]; at 3.7 µM,3%
same,growth inhibition,[4]; at 11.0 µM,5%
same,growth inhibition,[4]; at 33.0 µM,8%
same,growth inhibition,[4]; at 100.0 µM,94% (active)
same,growth inhibition,[5]; at 1.2 µM,0%
same,growth inhibition,[5]; at 3.7 µM,0%
same,growth inhibition,[5]; [17],0%
same,growth inhibition,[5]; at 11.0 µM,-2%
same,growth inhibition,[5]; at 33.0 µM,11%
same,growth inhibition,[5]; [18],82% (active)
same,growth inhibition,[5]; at 50.0 µM,30.1%
same,growth inhibition,[5]; at 100.0 µM,98% (active)
same,growth inhibition,[6]; at 1.2 µM,1%
same,growth inhibition,[6]; at 3.7 µM,0%
same,growth inhibition,[6]; [17],26%
same,growth inhibition,[6]; at 11.0 µM,1%
same,growth inhibition,[6]; at 33.0 µM,7%
same,growth inhibition,[6]; [18],27%
same,growth inhibition,[6]; at 50.0 µM,6.85%
same,growth inhibition,[6]; at 100.0 µM,99% (active)
same,growth inhibition,[7]; at 1.2 µM,2%
same,growth inhibition,[7]; at 3.7 µM,2%
same,growth inhibition,[7]; at 11.0 µM,4%
same,growth inhibition,[7]; at 33.0 µM,6%
same,growth inhibition,[7]; at 100.0 µM,93% (active)
same,growth inhibition,[8]; [17],-12%
same,growth inhibition,[8]; [18],16%
same,growth inhibition,[8]; at 50.0 µM,2.4%
same,growth inhibition,[9]; at 1.2 µM,1%
same,growth inhibition,[9]; at 3.7 µM,6%
same,growth inhibition,[9]; at 11.0 µM,5%
same,growth inhibition,[9]; at 33.0 µM,2%
same,growth inhibition,[9]; at 100.0 µM,82% (active)
same,growth inhibition,[10]; [17],13%
same,growth inhibition,[10]; [18],63%
same,growth inhibition,[10]; at 50.0 µM,51.6%
same,growth inhibition,[11]; at 1.2 µM,0%
same,growth inhibition,[11]; at 3.7 µM,1%
same,growth inhibition,[11]; [17],9%
same,growth inhibition,[11]; at 11.0 µM,5%
same,growth inhibition,[11]; at 33.0 µM,7%
same,growth inhibition,[11]; [18],77% (active)
same,growth inhibition,[11]; at 50.0 µM,8.1%
same,growth inhibition,[11]; at 100.0 µM,97% (active)
